# About 83,000 compounds went through this panel and 20% of them were active in at least one assay; those are over-represented in the sample as a whole.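 Interpretation: 100, growth as untreated; towards 0, rising growth inhibition; 0, no net growth; 0 to -100, cell death. Compounds scoring below 10 were considered active.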 Values without a mark were called inactive. Calls of active or inactive are those of the source.
# System: MDA-MB-435 melanoma
# Experiment: NCI-60 one-dose screen, 48 h (100 = growth as untreated, 0 = no growth, -100 = all killed)
# Conditions: 10 µM
row,Compound,growth
1,CC[C@]12C=CCN3CC[C@@]4(c5ccc(OC)cc5N(C)[C@H]4[C@@](O)(C(=O)OC)[C@@H]1OC(=O)CCCC[P+](c1ccc(OC)cc1)(c1ccc(OC)cc1)c1ccc(OC)cc1)[C@@H]32,-88.5% (active)
2,CC1=C(CCC=NNC(N)=O)C2=C(C)C3(CC3)[C@@](C)(O)C(=O)C2=C1,-96.3% (active)
3,CC[C@@]12CC(C(=O)OC)=C3Nc4cc5c(cc4[C@@]34CCN(C[C@H]3O[C@H]31)[C@@H]24)[C@@H]1[C@H](O5)[C@@H](O)[C@@]2(CC)CC(C(=O)OC)=C3Nc4cc(OC)ccc4[C@@]34CCN1[C@@H]24,9.48% (active)
4,CCOP(=O)(CC(F)(F)C(F)(F)F)OCC,18.4%
5,CC1=C2C(=C[C@@](C)(COP(=O)(Oc3ccccc3)Oc3ccccc3)[C@@H]2O)C(=O)[C@@](C)(O)C12CC2,-77.1% (active)
6,CC(=O)Oc1ccccc1C(=O)NC([Se])=NC1CCCCC1,8.85% (active)
7,C[C@H]1[C@H](OC(=O)CCC(=O)N(CCCc2cn(-c3ccc(CN4CCOCC4)cc3)nn2)CCNc2ccnc3cc(Cl)ccc23)O[C@@H]2OC3(C)CC[C@H]4[C@H](C)CC[C@@H]1[C@@]24OO3,18.4%
8,O=C(/C=C/c1ccc(Cl)cc1)c1nc2ccccc2n1Cc1ccc(F)cc1,12.1%
9,CC1=C(CCC=O)C2=C(C)C3(CC3)[C@@](C)(O)C(=O)C2=C1,-88.8% (active)
10,O=C(NC([Se])=NC1CCCCC1)c1ccc2c(c1)OCO2,86.4%
11,C[C@H]1[C@H](OC(=O)CCC(=O)N(CCCc2cn(-c3ccc(C#N)cc3)nn2)CCNc2ccnc3cc(Cl)ccc23)O[C@@H]2OC3(C)CC[C@H]4[C@H](C)CC[C@@H]1[C@@]24OO3,28.8%

# — PubChem BioAssay (NCI)
